This is an account of results in PubChem BioAssay (Tox21).

A short description of experiment [1]: qHTS assay to identify small molecule antagonists of the estrogen receptor alpha (ER-alpha) signaling pathway using the BG1 cell line in the presence of 0.1 nM 17-beta-estradiol - cell viability counter screen (AID 1259241). Also: nearly all actives have a fitted effect of over 40% in size. Also: potency is read from the fitted curve at half-maximal effect. A digest of the protocol: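 Measures cytotoxicity alongside the ER-alpha antagonist readout: VM7Luc4E2 cells, charcoal-stripped serum, 0.1 nM 17beta-estradiol final, 22 hr compound incubation at 37C, CellTiter-Fluor fluorescence.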

Experiment [2] can be described thus: qHTS assay to identify small molecule antagonists of the androgen receptor (AR) signaling pathway using the MDA cell line in the presence of 0.5 nM R1881 - cell viability counter screen (AID 1259242). Also: nearly all actives have a fitted effect of over 45% in size. Also: potency is read from the fitted curve at half-maximal effect. The method, boiled down:
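Steps: plate MDA-kb2 cells, rest 5 hr at 37C without CO2; pin in compounds in DMSO; add R1881 to 0.5 nM final; incubate 16 hr; add CellTiter-Fluor, 30 min; read fluorescence.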

Experiment [3] concerns the target Androgen receptor (Homo sapiens) (UniProt P10275). As to the kind of experiment: qHTS assay to identify small molecule antagonists of the androgen receptor (AR) signaling pathway using the MDA cell line in the presence of 0.5 nM R1881 (AID 1259243). Also: nearly all actives have a fitted effect of over 50% in size. Also: potency is read from the fitted curve at half-maximal effect. A digest of the protocol:
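Stably transfected MDA-kb2 cells express luciferase from an MMTV promoter bearing both AR and GR response elements. Compounds plus 0.5 nM R1881 (final) were incubated 16 hr at 37C without CO2, then luminescence measured.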
On the technique in general: Quantitative high-throughput screening tests each substance at several concentrations.

In experiment [4] the target is Estrogen receptor (Homo sapiens) (UniProt P03372). As to the kind of experiment: qHTS assay to identify small molecule antagonists of the estrogen receptor alpha (ER-alpha) signaling pathway using the BG1 cell line in the presence of 0.1 nM 17-beta-estradiol (AID 1259244). Also: nearly all actives have a fitted effect of over 50% in size. The method, boiled down: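 Antagonist mode: compounds in DMSO are pinned onto VM7Luc4E2 reporter cells, 0.1 nM final 17beta-estradiol is added, and after 22 h at 37C luciferase luminescence is measured with ONE-Glo.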

A short description of experiment [5]: qHTS assay to identify small molecule phospholipidosis (PLD) inducers (AID 1259344; active = well fitted curve in the direction sought with a large enough effect; an effect the other way counts as inactive or inconclusive; also: potency is read from the fitted curve at half-maximal effect). The method, boiled down:
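Accumulated phospholipid, stained red by LipidTOX during 24 h compound treatment of HepG2 cells at 37 C, is quantified from images as pit number and intensity, normalised per cell using Hoechst-stained nuclei.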

A short description of experiment [6]: qHTS assay to identify small molecule HDAC inhibitors (AID 1259364).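 Also: wild-type HCT-116 cells with endogenous class I/II HDAC activity; top concentration of the series differs between compounds; nearly all actives have a fitted effect of over 45% in size.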 A digest of the protocol: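 Cells (HCT-116, wild type) are seeded at 1,500 per well, incubated overnight, treated with compound in DMSO for 2 hr, then developed with HDAC-Glo I/II reagent for 30 min at room temperature.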
A short description of experiment [7]: qHTS assay to identify small molecule HDAC inhibitors - cell viability counter screen (AID 1259365). Also: series mostly up to about 92 µM; nearly all actives have a fitted effect of over 50% in size. The method, boiled down: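 Following a 2hr exposure of overnight-plated wild-type HCT-116 cells to DMSO-delivered compounds, CellTiter-Glo was added and luminescence recorded after 30min at room temperature.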
Experiment [8] in a line: qHTS assay to identify small molecule agonists of the sonic hedgehog signaling (Shh) pathway - cell viability counter screen (AID 1259366). Also: nearly all actives have a fitted effect of over 50% in size. Also: potency is read from the fitted curve at half-maximal effect. The method, boiled down: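 After a 4hr attachment at 37C, NIH/3T3 cells bearing an integrated Gli1-driven luciferase reporter were dosed with compounds. Treatment lasted 24hr, with the final hour including CellTiter-Fluor for a fluorescence viability measurement.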

Experiment [9] can be described thus: qHTS assay to identify small molecule antagonists of the sonic hedgehog signaling (Shh) pathway - cell viability counter screen (AID 1259367). Also: nearly all actives have a fitted effect of over 55% in size. Also: potency is read from the fitted curve at half-maximal effect. The method, boiled down:
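CellTiter-Fluor signal in conditioned medium-stimulated 3T3 Gli1-Luc cells, 23 hr compound exposure, 37C.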

Experiment [10] can be described thus: qHTS assay to identify small molecule agonists of the sonic hedgehog signaling (Shh) pathway (AID 1259368; calls by dose curve;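 also: NIH/3T3-derived 3T3Gli1-Luc cells carrying a stable Gli1-driven firefly luciferase reporter; series mostly up to about 92 µM; nearly all actives have a fitted effect of over 15% in size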). A digest of the protocol:
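Cells of a mouse NIH/3T3 clone stably expressing luciferase under the Gli1 transcriptional response element are exposed to test chemicals for 24 hr at 37 C. Pathway activation is detected as a rise in luminescence.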

Experiment [11] in a line: qHTS assay to identify small molecule antagonists of the sonic hedgehog signaling (Shh) pathway (AID 1259369; calls by dose curve; also: nearly all actives have a fitted effect of over 45% in size; also: potency is read from the fitted curve at half-maximal effect). The method, boiled down:
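Cells are plated and held 4hr at 37 C, compounds (DMSO) are pinned in, conditioned medium is added to stimulate the pathway, and after 24hr luciferase reagent is added for 30min before luminescence is read.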

Experiment [12] can be described thus: qHTS assay to identify small molecule agonists of the androgen receptor (AR) signaling pathway in the presence of an antagonist - cell viability counter screen (AID 1259379). Also: nearly all actives have a fitted effect of over 25% in size. Also: potency is read from the fitted curve at half-maximal effect. A digest of the protocol: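 Cytotoxicity is assessed by CellTiter-Fluor in MDA-kb2 cells carrying an MMTV-driven luciferase reporter. Cells receive 3.0uM nilutamide plus compounds at 15 concentrations and incubate 16 hr at 37C without CO2 before fluorescence reading.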

Experiment [13] has as its target Androgen receptor (Homo sapiens) (UniProt P10275). As to the kind of experiment: qHTS assay to identify small molecule agonists of the androgen receptor (AR) signaling pathway in the presence of an antagonist (AID 1259381; calls by dose curve; also: nearly all actives have a fitted effect of over 15% in size). A digest of the protocol:
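Agonist-mode confirmation screen: human MDA-kb2 cells stably expressing luciferase under an MMTV promoter bearing AR and GR response elements, co-treated with 3.0uM nilutamide (final). Luminescence measured after 16hr compound incubation.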

Experiment [14] deals with Estrogen receptor (Homo sapiens) (UniProt P03372). As to the kind of experiment: qHTS assay to identify small molecule agonists of the estrogen receptor alpha (ER-alpha) signaling pathway in the presence of an antagonist (AID 1259383; calls by dose curve; also: top concentration of the series differs between compounds; nearly all actives have a fitted effect of over 15% in size). The method, boiled down: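 Agonist-mode confirmation in the presence of the ER antagonist ICI-182,780 at 10.0nM final. Breast-derived VM7Luc4E2 reporter cells were exposed to compounds for 22hr, and ERE-driven luciferase was quantified by luminescence.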

Experiment [15] in a line: qHTS assay to identify small molecule agonists or antagonists of the thyroid stimulating hormone receptor (TSHR) signaling pathway - wild type cell line counter screen (AID 1259384; calls by dose curve). A digest of the protocol: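 Counter screen in untransfected Hek293: compounds (15-point titration, triplicate) plus phosphodiesterase inhibitor Ro20-1724 added after 18 h plating; 30 min RT. Intracellular cAMP via competitive d2/cryptate immunoassay, 1 h incubation.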

Experiment [16] deals with Thyrotropin receptor (Homo sapiens) (UniProt P16473). As to the kind of experiment: qHTS assay to identify small molecule antagonists of the thyroid stimulating hormone receptor (TSHR) signaling pathway (AID 1259385; calls by dose curve; also: nearly all actives have a fitted effect of over 20% in size). The method, boiled down: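 Antagonist mode: compound-treated TSHR-expressing HEK293 cells were stimulated with 1.5 ng/mL TSH (final) in presence of Ro20-1724 for 30 min at RT. HTRF cAMP detection after 1 h; each compound tested at 15 concentrations, triplicate.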

Experiment [17] has as its target Estrogen receptor beta (Homo sapiens) (UniProt Q92731). As to the kind of experiment: qHTS assay to identify small molecule agonists of the estrogen receptor beta (ER-beta) signaling pathway (AID 1259377; active = well fitted activation curve with a large enough effect in the signal ratio in the repeat runs, not every such curve was filed as active; the % refers to the signal ratio). A digest of the protocol: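 In HEK293T cells bearing a UAS-beta-lactamase reporter under ER-beta control, DMSO-delivered compounds were incubated for 16 hr at 37C. Activity was detected as fluorescence 2 hours after LiveBLAzer B/G FRET substrate addition.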

Experiment [18] has the same target. As to the kind of experiment: qHTS assay to identify small molecule antagonists of the estrogen receptor beta (ER-beta) signaling pathway (AID 1259378; active = well fitted inhibition curve with a large enough effect in the signal ratio in the repeat runs, not every such curve was filed as active; the % refers to the signal ratio). A digest of the protocol:
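Antagonist mode: compounds added to beta-lactamase reporter HEK293T ER-beta-UAS cells stimulated with E2 (1nM final), 16 hr at 37C. LiveBLAzer B/G FRET substrate, 2 hours room temperature, fluorescence read-out.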

Experiment [19] in a line: qHTS assay to identify small molecule agonists of the estrogen receptor beta (ER-beta) signaling pathway - cell viability counter screen (AID 1259380). Also: nearly all actives have a fitted effect of over 30% in size. Also: potency is read from the fitted curve at half-maximal effect. The method, boiled down:
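Cytotoxicity is measured in parallel with the reporter screen: after 16 hr compound exposure at 37C and a 2 hr LiveBLAzer step, CellTiter-Glo is added to the same ER-beta-UAS-bla HEK293T wells and luminescence read after 30 min.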

Experiment [20] can be described thus: qHTS assay to identify small molecule antagonists of the estrogen receptor beta (ER-beta) signaling pathway - cell viability counter screen (AID 1259382). Also: nearly all actives have a fitted effect of over 55% in size. Also: potency is read from the fitted curve at half-maximal effect. The method, boiled down: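 Cytotoxicity counter screen multiplexed with the beta-lactamase antagonist assay: GripTite HEK293T ER-beta-bla cells were treated 16 hr with test chemicals in the presence of 1nM 17-beta-estradiol, and viability was measured by CellTiter-Glo.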

Values without a mark were called inactive. Inconclusive results are not listed. Calls of active or inactive are those of the source. Unless noted, calls follow the shape of the dose curve; as a rule, active = well fitted curve in the direction sought with a large enough effect in the repeat runs; inconclusive = weak or mixed curves; inactive = no such curve, though single readings can be large; an effect the other way counts as inactive or inconclusive.

Chain of Estrogen receptor (Homo sapiens) (P03372 whole entry, looked up): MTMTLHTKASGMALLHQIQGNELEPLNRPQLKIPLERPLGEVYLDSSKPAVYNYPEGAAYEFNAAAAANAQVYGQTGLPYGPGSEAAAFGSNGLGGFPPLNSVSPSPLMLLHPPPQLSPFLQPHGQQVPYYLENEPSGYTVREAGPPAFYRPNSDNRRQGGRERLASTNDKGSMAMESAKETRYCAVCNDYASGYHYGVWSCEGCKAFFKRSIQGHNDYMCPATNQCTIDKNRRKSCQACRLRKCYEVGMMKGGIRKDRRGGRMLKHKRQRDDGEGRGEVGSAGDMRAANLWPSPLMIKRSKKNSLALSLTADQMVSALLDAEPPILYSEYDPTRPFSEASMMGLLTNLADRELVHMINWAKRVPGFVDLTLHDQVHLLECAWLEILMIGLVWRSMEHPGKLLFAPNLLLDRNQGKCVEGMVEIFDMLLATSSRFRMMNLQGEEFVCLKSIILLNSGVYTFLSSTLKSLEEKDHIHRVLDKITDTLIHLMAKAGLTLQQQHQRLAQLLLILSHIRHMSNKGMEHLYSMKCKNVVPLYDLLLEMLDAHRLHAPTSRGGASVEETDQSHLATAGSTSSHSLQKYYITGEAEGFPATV
Chain of Estrogen receptor beta (Homo sapiens) (Q92731 whole entry, looked up): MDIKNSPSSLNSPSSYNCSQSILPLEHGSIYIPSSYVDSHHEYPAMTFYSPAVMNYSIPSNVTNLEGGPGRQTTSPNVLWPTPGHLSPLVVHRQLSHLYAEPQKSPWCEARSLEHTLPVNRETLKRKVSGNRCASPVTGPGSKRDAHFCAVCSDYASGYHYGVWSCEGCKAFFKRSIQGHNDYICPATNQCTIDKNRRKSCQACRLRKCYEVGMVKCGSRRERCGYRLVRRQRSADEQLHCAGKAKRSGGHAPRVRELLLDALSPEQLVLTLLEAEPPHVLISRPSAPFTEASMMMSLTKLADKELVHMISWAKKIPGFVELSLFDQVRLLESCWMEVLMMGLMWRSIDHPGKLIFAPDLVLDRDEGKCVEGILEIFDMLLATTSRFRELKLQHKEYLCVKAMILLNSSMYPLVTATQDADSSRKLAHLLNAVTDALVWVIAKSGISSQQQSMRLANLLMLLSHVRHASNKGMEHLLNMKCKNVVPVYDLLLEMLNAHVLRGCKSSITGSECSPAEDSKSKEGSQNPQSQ
Chain of Androgen receptor (Homo sapiens) (P10275 whole entry, looked up): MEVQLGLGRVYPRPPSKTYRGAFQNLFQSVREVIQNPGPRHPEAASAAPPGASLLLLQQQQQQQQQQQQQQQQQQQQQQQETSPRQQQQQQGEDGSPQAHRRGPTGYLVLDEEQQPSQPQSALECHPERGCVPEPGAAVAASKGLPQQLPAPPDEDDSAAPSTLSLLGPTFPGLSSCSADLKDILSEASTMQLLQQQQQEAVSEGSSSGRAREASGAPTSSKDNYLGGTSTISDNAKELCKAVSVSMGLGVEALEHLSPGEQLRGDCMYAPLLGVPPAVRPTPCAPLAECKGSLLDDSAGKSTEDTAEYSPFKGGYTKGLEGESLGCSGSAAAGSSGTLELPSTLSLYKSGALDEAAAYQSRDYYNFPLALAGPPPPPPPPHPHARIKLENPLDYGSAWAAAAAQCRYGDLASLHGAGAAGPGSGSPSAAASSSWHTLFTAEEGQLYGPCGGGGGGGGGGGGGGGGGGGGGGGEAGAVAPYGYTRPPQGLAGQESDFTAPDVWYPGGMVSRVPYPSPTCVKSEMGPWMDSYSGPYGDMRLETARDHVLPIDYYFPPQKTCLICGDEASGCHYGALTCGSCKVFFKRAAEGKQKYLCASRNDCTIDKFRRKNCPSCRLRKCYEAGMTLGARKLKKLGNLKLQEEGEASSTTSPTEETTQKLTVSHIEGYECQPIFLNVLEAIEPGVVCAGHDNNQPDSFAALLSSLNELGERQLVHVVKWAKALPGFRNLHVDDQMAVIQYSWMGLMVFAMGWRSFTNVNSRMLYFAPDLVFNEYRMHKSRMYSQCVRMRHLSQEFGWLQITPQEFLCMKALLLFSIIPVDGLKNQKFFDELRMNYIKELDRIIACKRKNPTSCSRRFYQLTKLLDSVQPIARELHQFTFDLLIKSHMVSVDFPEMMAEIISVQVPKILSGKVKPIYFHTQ
Chain of Thyrotropin receptor (Homo sapiens) (P16473 whole entry, looked up): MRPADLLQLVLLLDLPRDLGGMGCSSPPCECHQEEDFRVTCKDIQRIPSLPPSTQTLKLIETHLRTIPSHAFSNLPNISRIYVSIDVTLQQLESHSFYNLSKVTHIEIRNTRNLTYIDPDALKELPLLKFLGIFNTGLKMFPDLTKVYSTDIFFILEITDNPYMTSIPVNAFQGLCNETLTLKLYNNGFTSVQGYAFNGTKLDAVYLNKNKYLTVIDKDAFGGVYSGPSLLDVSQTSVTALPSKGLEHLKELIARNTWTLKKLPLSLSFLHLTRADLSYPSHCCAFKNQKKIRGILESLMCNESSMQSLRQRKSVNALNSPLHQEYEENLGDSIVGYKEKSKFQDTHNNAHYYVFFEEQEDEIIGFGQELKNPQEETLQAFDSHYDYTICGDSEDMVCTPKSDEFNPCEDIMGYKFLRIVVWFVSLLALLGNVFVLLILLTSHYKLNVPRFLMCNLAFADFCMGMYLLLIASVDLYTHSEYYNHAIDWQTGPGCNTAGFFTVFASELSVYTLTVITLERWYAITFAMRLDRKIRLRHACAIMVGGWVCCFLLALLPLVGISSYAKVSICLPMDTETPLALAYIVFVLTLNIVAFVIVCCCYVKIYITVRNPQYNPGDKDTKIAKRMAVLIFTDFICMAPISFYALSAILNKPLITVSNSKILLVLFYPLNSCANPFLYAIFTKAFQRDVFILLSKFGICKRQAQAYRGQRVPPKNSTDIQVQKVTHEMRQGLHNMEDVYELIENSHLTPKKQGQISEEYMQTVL

As to `O=C(O)COC(=O)Cc1ccccc1Nc1c(Cl)cccc1Cl`, the Potency result in experiment [1], in experiment [2], in experiment [3], in experiment [4], in [5] and in experiment [6] was “inactive” in each case. The Potency result in [8], in experiment [9], in experiment [11], in [12], in experiment [13] and in [14] was “inactive” in each case. Also, the Potency entry in [15] and in [16] was “inactive” each time. In addition, the compound was called inactive in experiment [7] and in [10].
On to `CCCCOC(O)CC` (configuration not stated), for which the Potency result in [1], in [2], in [3], in experiment [4], in [6] and in [8] was “inactive” in each case. The Potency entry in experiment [9], in experiment [11], in [17], in experiment [18], in experiment [12] and in [19] was “inactive” each time. Besides, the Potency entry in experiment [13], in [20], in experiment [14] and in experiment [16] was “inactive” each time. In [7], the compound was called inactive.
In the case of `CNCC[C@@H](Oc1ccccc1C)c1ccccc1`, the Potency entry in experiment [1], in experiment [2], in experiment [4], in [5], in experiment [6] and in [8] was “inactive” each time. Further, the Potency entry in experiment [9], in experiment [12], in [13] and in experiment [15] was “inactive” in each case. The call in experiment [7] and in [10] was inactive. Besides, the Potency in experiment [19] was 26.6 µM (active); in experiment [20], 23.7 µM (active).
For `C1CCC2OC2C1` (configuration not stated), the Potency result in [1], in experiment [2], in experiment [3], in experiment [4], in experiment [6] and in experiment [8] was “inactive” throughout. In addition, the Potency entry in experiment [9], in experiment [11], in experiment [18], in experiment [12], in experiment [19] and in experiment [13] was “inactive” each time. Further, the Potency entry in [20] and in [14] was “inactive” each time. Also, the result in [7] was inactive.
With `CCN1CCC[C@H]1CNC(=O)c1c(OC)ccc(Br)c1OC`, the Potency result in experiment [1], in experiment [2], in experiment [4], in experiment [5], in experiment [6] and in experiment [8] was “inactive” throughout. Besides, the Potency result in experiment [9], in [11], in experiment [18], in experiment [12], in experiment [19] and in experiment [20] was “inactive” throughout. For the same compound, the Potency result in experiment [14], in experiment [15] and in [16] was “inactive” throughout. Further, the compound was classed as inactive in experiment [7] and in experiment [10].
As to `NC(N)=NN=C(/C=C/c1ccc([N+](=O)[O-])o1)/C=C/c1ccc([N+](=O)[O-])o1`, the Potency in experiment [1] was 11.9 µM (active); in [2], 6.68 µM (active); in experiment [3], 1.88 µM (active); in [8], 2.37 µM (active); in experiment [9], 2.37 µM (active); in [11], 2.98 µM (active). The Potency was 8.41 µM (active) in experiment [12] and 10.6 µM (active) in experiment [19]. The Potency entry in [4], in experiment [5], in experiment [6], in experiment [13], in [14] and in experiment [15] was “inactive” in each case.
Regarding `CC(C)c1ccc2c(C(C)C)cc(C(C)C)c(S(=O)(=O)O)c2c1`, the Potency result in experiment [1], in experiment [2], in experiment [3], in [4], in experiment [6] and in [8] was “inactive” throughout. For the same compound, the Potency entry in experiment [9], in [11], in experiment [12], in experiment [13], in experiment [20] and in experiment [14] was “inactive” in each case. Besides, the Potency result in experiment [15] and in experiment [16] was “inactive” throughout. In addition, in [10], the call was inactive.
Regarding `CN1CCN(C2=Nc3ccccc3Sc3ccc(Cl)cc32)CC1`, the Potency entry in experiment [1], in [2], in experiment [3], in experiment [8], in experiment [9] and in experiment [11] was “inactive” in each case. In addition, the Potency result in experiment [18], in experiment [12], in [19], in experiment [13], in [20] and in [16] was “inactive” in each case. In addition, in experiment [5], the Potency was 11.2 µM (active). Moreover, in experiment [10], the outcome was inactive.
